{"source": "PubChem BioAssay (NCATS)", "note": "Inconclusive results are not listed. Where a call stands in place of a potency, no number is given. Values without a mark were called inactive. Activity calls are given as the source filed them. The call rests on the fitted dose curve; in most records, active means well fitted inhibition curve with a large enough effect; inconclusive means small, poorly fitted or top-dose-only effect; inactive means no such curve, though single readings can be large or run the other way. Potency means the concentration at half of the fitted maximal effect."}
{"tested_on": "not listed separately", "test": "qHTS for Inhibitors of the Aldehyde Dehydrogenase Family (ALDH1A2, ALDH1A3, ALDH2, ALDH3A1) (AID 2061307); further: nearly all actives have a fitted effect of over 50% in size; on potency: test system not described further here", "settings": "ALDH inhibition qHTS; series mostly up to 50.3 µM"}
{"smiles": "CC(=O)c1c(C)n(-c2ccc(Cl)cc2)c2ccc(OC(=O)COc3ccccc3)cc12", "Potency": "inactive"}
{"smiles": "COc1ccc(Cl)cc1C(=O)NCc1nnc2cc(-c3nc(C)no3)ccn12", "Potency": "inactive"}
{"smiles": "COc1cc(O)c(C(CC(=O)N2C[C@H](C)C[C@H](C)C2)c2ccc3c(c2)OCO3)c(OC)c1", "note": "(stereo not given in full)", "Potency": "inactive"}
{"smiles": "CCOC(=O)c1c(C)n(-c2ccccc2)c2ccc(OC(=O)c3ccccc3)cc12", "Potency": "inactive"}
{"smiles": "COc1ccc(-n2c(C)c(C(C)=O)c3cc(OC(=O)c4ccc(C)cc4)ccc32)cc1", "Potency": "inactive"}
{"smiles": "Cn1sc(=O)n(Cc2ccccc2)c1=O", "Potency": "10.1 µM (active)"}
{"smiles": "Cc1ccc(-c2ccccc2C=O)c(C)c1", "Potency": "inactive"}
{"smiles": "Cc1cc(NS(=O)(=O)c2ccc(Nc3nc(-c4ccc(C)c(C)c4)cs3)cc2)no1", "Potency": "0.896 µM (active)"}
{"smiles": "Cc1ccc(C(=O)NCC(c2ccc3c(c2)OCO3)N2CCN(c3ccc(F)cc3)CC2)cc1", "note": "(stereo not given)", "Potency": "inactive"}
{"smiles": "COc1cccc(S(=O)(=O)NC2CCN(C#N)C2)c1", "note": "(stereo not given)", "Potency": "inactive"}
{"smiles": "CN(C)c1ccc(-c2csc(N3CCC(C(N)=O)CC3)n2)cc1", "Potency": "11.3 µM (active)"}
{"smiles": "CC(=O)N1CCN(c2ccc(NCc3ccc(Br)o3)cc2)CC1", "Potency": "10.1 µM (active)"}
{"smiles": "CC(=O)Nc1cccc(OCc2cccc(C3Nc4ccccc4C(=O)N3Cc3ccco3)c2)c1", "note": "(stereo not given)", "Potency": "7.94 µM (active)"}
{"smiles": "Cc1ccc(-c2cccc(C=O)c2)c(C)c1", "Potency": "inactive"}
{"smiles": "O=C(CCC1CCCN(S(=O)(=O)c2ccccc2F)C1)NCCCN1CCOCC1", "note": "(stereo not given)", "Potency": "inactive"}
{"smiles": "N#CNC(=O)c1ccc(-n2cccc2/C=C2\\NC(=O)N(CC(=O)Nc3ccc(F)cc3)C2=O)cc1", "Potency": "4 µM (active)"}
{"smiles": "CC(=O)N1CCN(c2ccc(NCc3ccco3)cc2)CC1", "Potency": "4 µM (active)"}
{"smiles": "O=C1Cc2cc(S(=O)(=O)N3CCN(c4ccc(Cl)cc4)CC3)ccc2N1", "Potency": "inactive"}
{"smiles": "Cc1cccc(C(=O)NCc2nnc3cc(-c4nc(C)no4)ccn23)c1", "Potency": "inactive"}
{"smiles": "O=C(NCC(=O)N1CCN(Cc2ccccc2)CC1)c1cccc(-c2ccsc2)c1", "Potency": "inactive"}
{"smiles": "Cc1ccc2nc3sc(C(=O)NC4CCC(O)CC4)cc3cc2c1", "note": "(stereo not given)", "Potency": "6.34 µM (active)"}
{"smiles": "CC(=O)c1c(C)n(-c2ccc(C)cc2)c2ccc(OC(=O)COc3ccccc3)cc12", "Potency": "inactive"}
{"smiles": "COc1ccc(-n2c(C)c(C(C)=O)c3cc(OC(=O)COc4ccccc4)ccc32)cc1", "Potency": "inactive"}
{"smiles": "Cc1ccc(S(=O)(=O)Nc2cnccc2C(=O)Nc2nc(-c3ccco3)cs2)cc1", "Potency": "7.98 µM (active)"}
{"smiles": "CN1CCN(C(=O)c2cccc(-c3ccc(CNc4ccc(N5CCN(C(=O)OC(C)(C)C)CC5)cc4)o3)c2)CC1", "Potency": "inactive"}
{"smiles": "COc1ccc2c(c1)c(C(=O)CN(C)C)c(C)n2C", "Potency": "inactive"}
{"smiles": "Cc1ccsc1CN(C)c1ncnc2ccc(-c3oc(-c4ccccc4)nc3C)cc12", "Potency": "12.6 µM (active)"}
{"smiles": "COc1ccc(-c2nc3ccccc3c(=O)n2Cc2ccccc2)cc1CNc1ccc(NC(C)=O)cc1", "Potency": "12.7 µM (active)"}
{"smiles": "Oc1cc2c(cc1CN1CCN(c3ncccn3)CC1)OCO2", "Potency": "7.12 µM (active)"}
{"smiles": "Cc1ccc(CNc2ncnc3ccc(-c4ccc([C@@H](C)O)o4)cc23)o1", "Potency": "inactive"}
{"smiles": "Cc1ccc(CNc2ncnc3ccc(-c4oc(-c5ccccc5)nc4C)cc23)o1", "Potency": "inactive"}
{"smiles": "Cc1cc(C)cc(-c2ccccc2C=O)c1", "Potency": "inactive"}
{"smiles": "Nc1cc(S(=O)(=O)N2CCN(S(=O)(=O)c3ccc4c(c3)OCCO4)CC2)ccn1", "Potency": "inactive"}
{"smiles": "COc1cccc(-c2cccc(C(=O)N3CCN(C(=O)c4ccc(C)cc4)CC3)c2)c1", "Potency": "inactive"}
{"smiles": "CC(=O)c1c(C)n(-c2cccc(C)c2)c2ccc(OC(=O)COc3ccccc3)cc12", "Potency": "inactive"}
{"smiles": "CCN(CC)CC(=O)c1c(C)n(C)c2ccc(OC)cc12", "Potency": "inactive"}
{"smiles": "O=C(Cc1ccc(F)cc1)Nc1cccc(-c2nc3cccnc3s2)c1", "Potency": "inactive"}
{"smiles": "COc1ccc(-c2nc(CCNC(=O)c3c(F)cccc3Cl)cs2)cc1", "Potency": "inactive"}
{"smiles": "O=C(Nc1ncc(Cc2ccc(C(F)(F)F)cc2)s1)c1ccc(-c2ccccc2[N+](=O)[O-])o1", "Potency": "12.7 µM (active)"}
{"smiles": "CC(=O)c1c(C)n(-c2cccc(Cl)c2)c2ccc(OC(=O)c3ccccc3)cc12", "Potency": "inactive"}
{"molecular_target": "Retinaldehyde dehydrogenase 3 (Homo sapiens) (UniProt P47895)", "test": "qHTS for Inhibitors of the Aldehyde Dehydrogenase Family (ALDH1A3) Confirmatory screens (AID 2061311); further: nearly all actives have a fitted effect of over 60% in size", "settings": "ALDH inhibition qHTS; series mostly up to 46 µM"}
{"smiles": "CC(=O)c1c(C)n(-c2ccc(Cl)cc2)c2ccc(OC(=O)COc3ccccc3)cc12", "Potency": "inactive"}
{"smiles": "COc1ccc(Cl)cc1C(=O)NCc1nnc2cc(-c3nc(C)no3)ccn12", "Potency": "inactive"}
{"smiles": "COc1cc(O)c(C(CC(=O)N2C[C@H](C)C[C@H](C)C2)c2ccc3c(c2)OCO3)c(OC)c1", "note": "(stereo not given in full)", "Potency": "inactive"}
{"smiles": "CCOC(=O)c1c(C)n(-c2ccccc2)c2ccc(OC(=O)c3ccccc3)cc12", "Potency": "inactive"}
{"smiles": "COc1ccc(-n2c(C)c(C(C)=O)c3cc(OC(=O)c4ccc(C)cc4)ccc32)cc1", "Potency": "inactive"}
{"smiles": "Cn1sc(=O)n(Cc2ccccc2)c1=O", "Potency": "12.7 µM (active)"}
{"smiles": "Cc1ccc(-c2ccccc2C=O)c(C)c1", "Potency": "inactive"}
{"smiles": "Cc1cc(NS(=O)(=O)c2ccc(Nc3nc(-c4ccc(C)c(C)c4)cs3)cc2)no1", "Potency": "inactive"}
{"smiles": "Cc1ccc(C(=O)NCC(c2ccc3c(c2)OCO3)N2CCN(c3ccc(F)cc3)CC2)cc1", "note": "(stereo not given)", "Potency": "inactive"}
{"smiles": "COc1cccc(S(=O)(=O)NC2CCN(C#N)C2)c1", "note": "(stereo not given)", "Potency": "inactive"}
{"smiles": "CN(C)c1ccc(-c2csc(N3CCC(C(N)=O)CC3)n2)cc1", "Potency": "12.7 µM (active)"}
{"smiles": "CC(=O)N1CCN(c2ccc(NCc3ccc(Br)o3)cc2)CC1", "Potency": "17.9 µM (active)"}
{"smiles": "CC(=O)Nc1cccc(OCc2cccc(C3Nc4ccccc4C(=O)N3Cc3ccco3)c2)c1", "note": "(stereo not given)", "Potency": "10 µM (active)"}
{"smiles": "Cc1ccc(-c2cccc(C=O)c2)c(C)c1", "Potency": "inactive"}
{"smiles": "O=C(CCC1CCCN(S(=O)(=O)c2ccccc2F)C1)NCCCN1CCOCC1", "note": "(stereo not given)", "Potency": "inactive"}
{"smiles": "N#CNC(=O)c1ccc(-n2cccc2/C=C2\\NC(=O)N(CC(=O)Nc3ccc(F)cc3)C2=O)cc1", "Potency": "inactive"}
{"smiles": "CC(=O)N1CCN(c2ccc(NCc3ccco3)cc2)CC1", "Potency": "10.1 µM (active)"}
{"smiles": "O=C1Cc2cc(S(=O)(=O)N3CCN(c4ccc(Cl)cc4)CC3)ccc2N1", "Potency": "inactive"}
{"smiles": "Cc1cccc(C(=O)NCc2nnc3cc(-c4nc(C)no4)ccn23)c1", "Potency": "inactive"}
{"smiles": "O=C(NCC(=O)N1CCN(Cc2ccccc2)CC1)c1cccc(-c2ccsc2)c1", "Potency": "inactive"}
{"smiles": "Cc1ccc2nc3sc(C(=O)NC4CCC(O)CC4)cc3cc2c1", "note": "(stereo not given)", "Potency": "20.1 µM (active)"}
{"smiles": "CC(=O)c1c(C)n(-c2ccc(C)cc2)c2ccc(OC(=O)COc3ccccc3)cc12", "Potency": "inactive"}
{"smiles": "COc1ccc(-n2c(C)c(C(C)=O)c3cc(OC(=O)COc4ccccc4)ccc32)cc1", "Potency": "inactive"}
{"smiles": "Cc1ccc(S(=O)(=O)Nc2cnccc2C(=O)Nc2nc(-c3ccco3)cs2)cc1", "Potency": "7.12 µM (active)"}
{"smiles": "CN1CCN(C(=O)c2cccc(-c3ccc(CNc4ccc(N5CCN(C(=O)OC(C)(C)C)CC5)cc4)o3)c2)CC1", "Potency": "inactive"}
{"smiles": "COc1ccc2c(c1)c(C(=O)CN(C)C)c(C)n2C", "Potency": "inactive"}
{"smiles": "Cc1ccsc1CN(C)c1ncnc2ccc(-c3oc(-c4ccccc4)nc3C)cc12", "Potency": "14.1 µM (active)"}
{"smiles": "COc1ccc(-c2nc3ccccc3c(=O)n2Cc2ccccc2)cc1CNc1ccc(NC(C)=O)cc1", "Potency": "11.3 µM (active)"}
{"smiles": "Oc1cc2c(cc1CN1CCN(c3ncccn3)CC1)OCO2", "Potency": "10.1 µM (active)"}
{"smiles": "Cc1ccc(CNc2ncnc3ccc(-c4ccc([C@@H](C)O)o4)cc23)o1", "Potency": "12.7 µM (active)"}
{"smiles": "Cc1ccc(CNc2ncnc3ccc(-c4oc(-c5ccccc5)nc4C)cc23)o1", "Potency": "22.5 µM (active)"}
{"smiles": "Cc1cc(C)cc(-c2ccccc2C=O)c1", "Potency": "inactive"}
{"smiles": "Nc1cc(S(=O)(=O)N2CCN(S(=O)(=O)c3ccc4c(c3)OCCO4)CC2)ccn1", "activity change, negative = inhibition": "-14.1% [at 0.022 µM]"}
{"smiles": "COc1cccc(-c2cccc(C(=O)N3CCN(C(=O)c4ccc(C)cc4)CC3)c2)c1", "Potency": "inactive"}
{"smiles": "CC(=O)c1c(C)n(-c2cccc(C)c2)c2ccc(OC(=O)COc3ccccc3)cc12", "Potency": "inactive"}
{"smiles": "CCN(CC)CC(=O)c1c(C)n(C)c2ccc(OC)cc12", "Potency": "inactive"}
{"smiles": "O=C(Cc1ccc(F)cc1)Nc1cccc(-c2nc3cccnc3s2)c1", "Potency": "inactive"}
{"smiles": "COc1ccc(-c2nc(CCNC(=O)c3c(F)cccc3Cl)cs2)cc1", "Potency": "inactive"}
{"smiles": "O=C(Nc1ncc(Cc2ccc(C(F)(F)F)cc2)s1)c1ccc(-c2ccccc2[N+](=O)[O-])o1", "Potency": "11.3 µM (active)"}
{"smiles": "CC(=O)c1c(C)n(-c2cccc(Cl)c2)c2ccc(OC(=O)c3ccccc3)cc12", "Potency": "inactive"}
